From PubChem BioAssay AID493200 (National Center for Advancing Translational Sciences (NCATS), 2011)
Records with an inconclusive call do not appear. The source made the active and inactive calls. The call rests on the fitted dose curve; in most records, active means well fitted activation curve with a large enough effect; inconclusive means small, poorly fitted or top-dose-only effect; inactive means no such curve, though single readings can be large or run the other way.

Experiment: qHTS Assay for Rab9 Promoter Activators: Initial hit validation from the primary screen; on activation: % of control where 0% means no effect
Settings: Huh7 Rab9 promoter luciferase reporter, 24 h; series mostly up to 46.1 µM; activation: at the top concentration
Summary of the method: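 Huh7 cells stably carrying a Rab9 promoter–luciferase construct, plated in reduced-serum medium with 10% FBS, rested 2 h, then exposed to compounds in DMSO for 24 h at 37C. Luminescence read 10 min after adding Amplite luciferase reagent.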
Potency means the concentration at half of the fitted maximal effect.

| Structure (SMILES) | activation | Potency |
| --- | --- | --- |
| O=C(NNC(=O)C1COc2ccccc2O1)c1ccccc1O (stereo not given) | -4.84% (inactive) | – |
| CNC(=O)Cn1nc(C)c2ccccc2c1=O | -1.21% (inactive) | – |
| COc1ccc(C2(CNC(=O)/C=C/c3ccco3)CCCC2)cc1OC | 2.64% (inactive) | – |
| CCC(C)(C)NC(=O)C(c1ccc(OC)cc1)N(Cc1cccs1)C(=O)CCC(=O)Nc1cc(C)on1 (stereo not given) | -17.8% (inactive) | – |
| O=C(NCCSCc1c(F)cccc1Cl)c1ccc(CN2CCOCC2)cc1 | -18.6% (inactive) | – |
| CCN(C(=O)COC(=O)c1ccc(C=O)cc1)c1c(N)n(Cc2ccccc2)c(=O)[nH]c1=O | -4.81% (inactive) | – |
| Cc1cc(C)cc(N(CC(=O)NC2CCCC2)C(=O)CNC(=O)c2ccco2)c1 | -0.368% (inactive) | – |
| Cc1ccc(C(=O)NC2CCN(CC(=O)Nc3c(C)cc(C)cc3C)CC2)cc1 | -10.8% (inactive) | – |
| Cc1cc(C)c2c(N)c(C(=O)Nc3ccc([N+](=O)[O-])cc3)sc2n1 | – | 499 nM (active) |
| O=C(O)CSc1nnc(-c2ccncc2)n1CCc1ccccc1 | 6.2% (inactive) | – |
| O=C(NC(=S)Nc1ccc(CN2CCCCC2)cc1)c1cc2ccccc2o1 | 5.55% (inactive) | – |
| O=C(CCNC(=O)c1ccc(Br)o1)NCc1ccc(Cl)cc1 | 0.0639% (inactive) | – |
| O=C(CCc1cccc(Cl)c1)NC1CCCN(Cc2ccccc2F)C1 (stereo not given) | -12.7% (inactive) | – |
| COc1ccc(NC(=O)CSc2ccc([N+](=O)[O-])cc2)cc1S(=O)(=O)N1CCOCC1 | -11.1% (inactive) | – |
| COC(=O)c1cn(NC(=O)C2CCCCC2)c(=O)c2ccccc12 | -5.53% (inactive) | – |
| Cn1c(SCc2ccccc2)nnc1-c1cnccn1 | – | 14100 nM (active) |
| NC(=O)C1(NC(=O)[C@@H]2CC3(CC(c4cccc(NC(=O)[C@@H]5CCC(=O)N5)c4)=NO3)CN2C(=O)c2ccccc2)CC1 (stereo not given in full) | 6.9% (inactive) | – |
| CCCOP(=O)(c1ccc(N(C)C)cc1)C(O)c1cccnc1 (stereo not given) | -2.9% (inactive) | – |

| Structure (SMILES) | activation | Potency |
| --- | --- | --- |
| Cc1ccc(C(=O)Nc2nnc(S(=O)(=O)N3CCOCC3)s2)cc1 | 9.51% (inactive) | – |
| CN(C)/C=N/c1c(C#N)cnn1-c1nc2ccccc2s1 | 15.4% (inactive) | – |
| O=C(COC(=O)c1ccc(-c2nnc(-c3ccccc3)o2)cc1)c1ccccc1 | – | 396 nM (active) |
| Cc1ccc2nc(Nc3ccc(Cl)cc3)c3nncn3c2c1 | -3.26% (inactive) | – |
| N#CC/C(N)=N/NC(=O)CCCNc1ncc(C(F)(F)F)cc1Cl | – | 19900 nM (active) |
| O=C(NCC1CCCO1)C(c1ccc(F)cc1)N(Cc1ccc2c(c1)OCO2)C(=O)c1ccc(CN2CCOCC2)o1 (stereo not given) | -4.25% (inactive) | – |
| O=C(CSc1nnc(-c2ccccc2)o1)Nc1ccccc1F | – | 112 nM (active) |
| O=C(CN1C(=O)COc2ccc(Cl)cc21)NCC1CCCO1 (stereo not given) | -7.34% (inactive) | – |
| O=C(NC1CCCC1)C(c1ccc(F)cc1)N(C(=O)c1csnn1)c1ccccc1 (stereo not given) | 5.07% (inactive) | – |
| Cc1ccc(C2C3=C(CC(C)(C)CC3=O)N(CCN3CCOCC3)C3=C2C(=O)CC(C)(C)C3)cc1 | -2.96% (inactive) | – |
| O=C(CCS(=O)(=O)c1ccccc1)Nc1ccc(-c2nc3ccccc3s2)cc1 | – | 223 nM (active) |
| CC1(C)CC(=O)c2c(O)c(-c3ccccc3)c(=O)n(-c3ccccc3)c2C1 | -6.27% (inactive) | – |
| CCOC(=O)c1cc2sccc2n1CC(=O)N1CCCc2ccccc21 | -13.2% (inactive) | – |
| CC(=O)Nc1ccc(NC(=O)COc2ncnc3ccccc23)cc1 | 4% (inactive) | – |
| COc1ccccc1CNC(=O)COc1ccc(C)cc1 | -5.69% (inactive) | – |
| Cc1ccc(S(=O)(=O)/N=C2\C=C(Nc3cccc(C(=O)O)c3)C(=O)c3ccccc32)cc1 | -45.7% (inactive) | – |
| O=C(CSc1nnc(-c2ccccn2)o1)Nc1ccccc1F | – | 1120 nM (active) |
